Assay results: PubChem BioAssay (NCATS)
Records with an inconclusive call do not appear. Entries that show only a call come without a potency. Activity calls are given as the source filed them. Calls follow the shape of the dose curve; as a rule, active = well fitted inhibition curve with a large enough effect; inconclusive = small, poorly fitted or top-dose-only effect; inactive = flat fitted curve, though single readings scatter.

Experiment: P-glycoprotein substrates identified in KB-8-5-11 adenocarcinoma cell line, qHTS therapeutic library screen (AID 1346987); also: nearly all actives have a fitted effect of over 65% in size
Settings: KB-8-5-11 (P-gp overexpressing) viability, CellTiter-Glo, 72 h; series mostly up to 44.5 µM
How it was run: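 In this qHTS, P-gp-rich KB-8-5-11 cells received library compounds across a concentration range. Viability was quantified by luminescence after 72 h at 37 degree C.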

SMILES	Potency
CCCC(=O)Nc1cccc(NC(=O)c2ccccc2Br)c1	inactive
CC1(C)CC[C@]2(C(=O)O)CC[C@]3(C)C(=CCC4[C@@]5(C)C[C@H](O)[C@H](O[C@@H]6O[C@H](CO)[C@@H](O)[C@H](O)[C@H]6O)[C@@](C)(CO)C5[C@H](O)C[C@]43C)[C@@H]2C1 (stereo partly specified)	inactive
COc1cc(/C=C/C(=O)O[C@@H]2C[C@@](O)(C(=O)O)C[C@@H](O)[C@@H]2O)ccc1O	inactive
CC1CCC2(C(=O)O)CCC3(C)C(=CCC4C5(C)CCC(O)C(C)(C(=O)O)C5CCC43C)C2C1(C)O (stereo unspecified)	inactive
COc1ccc(S(=O)(=O)Nc2nc(-c3cccc([N+](=O)[O-])c3)cs2)cc1OC	inactive
C=C1CCC2[C@](C)(CO)CCC[C@@]2(C)[C@@H]1CCC1=CCOC1=O (stereo partly specified)	inactive
